# Measurements as given in PMC5540273 (PLoS ONE, 2017).
# How the values were obtained:
# Details in all cases: concentration: 1 μM,replicates: in singlicate; n = 1
# NEK11 = system: NEK11
# NEK1 = system: NEK1
# NEK2 = system: NEK2
# NEK3 = system: NEK3
# NEK4 = system: NEK4
# NEK5 = system: NEK5
# NEK6 = system: NEK6
# NEK7 = system: NEK7
# NEK9 = system: NEK9
# NIK = system: T1, NIK
# T1 construct: gene MAP3K14
# 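Note: KINOMEscan kinase panel screen.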
Structure (SMILES),%Inh (NEK11) [%],%Inh (NEK1) [%],%Inh (NEK2) [%],%Inh (NEK3) [%],%Inh (NEK4) [%],%Inh (NEK5) [%],%Inh (NEK6) [%],%Inh (NEK7) [%],%Inh (NEK9) [%],%Inh (NIK) [%]
COc1ccc(Nc2nccc(N3CCC(NC(=O)c4cccc(C#N)c4)C3)n2)cc1 (stereo not drawn) [GSK1379730],0,0,0,0,3,12,30,0,0,0
O=C(Nc1ccccc1)c1cccc(Oc2ccc3nccn3n2)c1,20,0,2,17,0,12,0,0,0,34
Cn1ccc2ncnc(Oc3ccc(NC(=O)Nc4ccnc(C(F)(F)F)c4)c(Cl)c3)c21,0,0,0,11,0,0,0,0,5,0
OCCn1cc(-c2cnc3nnn(Cc4ccc5ncccc5c4)c3n2)cn1,0,0,6,32,0,0,0,8,0,15
COc1cc(Nc2nccc(N3CCC(NC(=O)c4cccc(C#N)c4)C3)n2)cc(OC)c1OC (stereo not drawn) [GSK1379751],0,33,13,34,2,97.1,33,11,0,27
CS(=O)c1ccc(-c2coc3ccc(-c4n[nH]c(=O)o4)cc23)cc1 (stereo not drawn),0,0,0,15,0,0,0,19,0,0
Cn1cc(-c2cccc3c(N)c(C(N)=O)nnc23)cn1,0,0,15,22,16,6,5,0,0,21
CCNCC(Cc1ccccc1)NC(=O)c1cc(Br)c(-c2ccnc3[nH]ccc23)s1.Cl.Cl (stereo not drawn) [GSK1383280],0,79,18,17,0,79,0,0,10,0
COC(=O)Nc1nc2cc(Oc3ccc(NC(=O)Nc4cc(C(F)(F)F)ccc4Cl)cc3)ccc2[nH]1.Cl [GW697465],29,0,0,0,3,0,0,0,28,0
O=C(NOCC1CC1)c1cc(Br)c(F)c(F)c1Nc1ccc(I)cc1Cl,0,0,0,43,0,0,0,0,0,0
C[C@@H](Oc1cc(-n2cnc3cc(-c4ccncc4)ccc32)sc1C(N)=O)c1ccccc1Cl [GSK479719],0,66,96.5,5,21,82,0,12,62,0
NC(=O)Nc1sc(-c2ccc(F)cc2)cc1C(N)=O [GW789449],0,0,0,47,19,36,13,0,0,37
Cc1nnc(-c2ccc3occ(-c4ccc(S(C)=O)cc4)c3n2)o1 (stereo not drawn),0,0,0,23,0,0,0,0,0,0
CC(=O)Nc1ccc(-c2cc3ncnc(SCC(=O)O)c3s2)cc1,0,0,1,12,6,0,4,1,5,11
CCN1CCN(CCCC(=O)Nc2n[nH]c3nc(-c4ccc(O)cc4)c(Br)cc23)CC1 [SB-731579],0,0,0,18,0,0,0,5,22,27
NC(=O)c1ccc(-c2cc3ncnc(SCC(=O)O)c3s2)cc1,0,0,0,35,0,0,7,0,0,0
COc1cccc(C2=C(Nc3cccc(Cl)c3)C(=O)NC2=O)c1 [SB-341556],0,0,13,5,29,0,0,5,1,26

Structure (SMILES),%Inh (NEK11) [%],%Inh (NEK1) [%],%Inh (NEK2) [%],%Inh (NEK3) [%],%Inh (NEK4) [%],%Inh (NEK5) [%],%Inh (NEK6) [%],%Inh (NEK7) [%],%Inh (NEK9) [%],%Inh (NIK) [%]
O=C1NCCc2[nH]c(-c3ccncc3)cc21,0,0,0,18,0,2,29,0,0,44
Cc1cccc(-c2nc(Nc3ccncc3)c3sccc3n2)n1 [GW869641],31,0,5,10,14,4,16,3,14,0
Cl.Nc1n[nH]c2cc(-c3ccccn3)ccc12 [GSK2189892],0,0,0,1,0,0,0,0,3,0
Cc1ccc2c(-c3ccnc(Nc4ccc(C(F)(F)F)cc4)n3)cnn2n1 [GW819776],0,0,0,78,9,84,0,2,6,10
C[C@@H](Oc1cc(-n2cnc3ccc(-c4ccncc4)cc32)sc1C(N)=O)c1ccccc1Cl [GSK483724],0,51,86,0,4,72,14,17,76,1
CCn1c(-c2nonc2N)nc2cncc(Br)c21 [SB-738004],40,0,0,19,0,10,19,0,11,79
COc1cc2c(Nc3ccc(NC(=O)c4ccccc4)cc3)ncnc2cc1OCCCN1CCOCC1 [GSK301329],0,0,0,0,22,0,0,0,13,9
O=C(NCC1CC1)c1ccc(-c2cc(C(=O)NC3CC3)ccc2F)cc1 [GW810445],0,3,0,0,0,0,0,0,0,0
Cn1ccc2ncnc(Oc3ccc(NC(=O)Nc4cncc(C(F)(F)F)c4)c(Cl)c3)c21,0,0,0,13,0,0,0,0,0,0
O=c1[nH]cc(-c2ccc(O)cc2)c2sc(-c3ccncc3)cc12 [GSK1033723],23,0,0,0,0,17,0,0,18,0
CNC(=O)c1ccccc1Nc1nc(Nc2cccc(CS(C)(=O)=O)c2)ncc1C.O=CO [GSK1520489],66,71,78,86,70,100,83,94.9,78,23
Cl.c1ccc(Oc2ccc(Nc3ccnc4cc(-c5ccc(CN6CCNCC6)o5)ccc34)cc2)nc1 [GW567142],0,0,6,2,0,0,0,5,17,7
CC(C(=O)NC1CCN(c2ccnc(Nc3ccc(F)cc3)n2)C1)c1ccc(Cl)cc1 (stereo not drawn) [GSK1379713],25,0,0,0,0,15,0,28,34,11
CN(c1cccc(CNc2nc(Nc3ccc4c(c3)CC(=O)N4)ncc2C(F)(F)F)c1)S(C)(=O)=O,0,0,0,20,0,17,23,0,6,21
CC(C)S(=O)(=O)N1CCN(Cc2ccc3c(c2)nc(NC(=O)c2ccsc2)n3C[C@H](O)c2ccccc2)CC1 [GW635815],1,0,0,0,9,8,0,0,1,9
CCCC(=O)Nc1n[nH]c2ncccc12 [SB-601436],4,0,0,0,0,0,0,13,0,10
